Experimental findings from PubChem BioAssay AID651819 (National Center for Advancing Translational Sciences (NCATS), 2012) are described below.

Molecules are shown by their SMILES. About 1,100 (0.31%) of roughly 360,000 compounds were called active. The list comes from a sample in which actives are over-represented; it also holds similar structures and randomly drawn compounds. A number with no mark means an inactive call. No stated cut-off is given here; in the data, active means activity change below about -30%; inactive means the rest.
On the % scale 0 is the no-effect control and ±100 the full control effect.

For this test, the system named is cytosolic chaperonin (CCT/TRiC complex). As to the kind of experiment: High-Throughput Screening for Modulators of Cytosolic Chaperonin Activity. To be noted: purified chaperonin ATPase assay, HTRF ADP detection, 30 min; stronger effect = lower value. An excerpt: The eukaryotic chaperonin named TRiC (for TCP-1 ring complex), also called CCT (for chaperonin containing TCP1), is an essential and conserved chaperone required for the folding and activation of 10-15% of the proteins encoded by the human genome. […] Despite its central role in cellular folding, little is known about TRiC mechanism and mode of substrate binding. Currently, no specific TRiC inhibitors are available. Given the early promise of other chaperone-directed inhibitors as cancer therapeutics (e.g. HSP90 inhibitors), inhibitors of TRiC activity may also selectively target transformed cells and have potential use as therapeutics for cancer.
To this end, a miniaturized assay was developed to screen against the Molecular Libraries Small Molecule Repository (MLSMR).
NIH Chemical Genomics Center [NCGC]
NIH Molecular Libraries Probe Centers Network [MLPCN]
Assay Submitter (PI): Judith Frydman, Stanford University
1.5 uL/well TRiC enzyme suspended in buffer (30 mM TRIS pH7.4, 100 mM KCl, 5 mM MgCl2, 1 mM DTT) was added with BioRAPTR FRD dispenser at 40 nM or 20 nM (based on the enzymatic activity of used batches) final concentration to a white solid bottom medium binding 1536-well plate (Greiner Bio-One, Monroe, NC), and quickly spanned down. 23 nl/well of compound solutions in DMSO were added with a pintool transfer (Kalypsis, San Diego, CA) at a single 76 uM final concentration. Next, 1.5 µl/well ATP was dispensed with BioraptR at 10 uM final concentration after which the plates were incubated at 37 deg C for 30 min. HTRF(R) Transcreener(R) ADP (Cisbio US, Bedford, MA) detection reagents were prepared accordingly to the protocol and dispensed into the plate (1.5 uL/well each), incubated for 30 min at ambient temperature. Then, the plates were read using Envision reader with excitation at 330nm and emission at 615nm (Eu(3)-Cryptate donor signal) and 665nm (d2 acceptor signal). The ratio of […] was calculated for each well.
On the technique in general: In TR-FRET formats the signal depends on donor and acceptor labels being close together.
For the compound `Nc1ccc([N+](=O)[O-])cc1`, the activity change was -35.1% (active).

For the compound `Cc1ccc(Cn2nnnc2CN2CCC(n3nnc4ccccc43)CC2)cc1`, the activity change is -0.0525%.

Consider `CSC1=NP(=S)(SC)N(C)c2nc3n(c21)CCC3` (stereo not given), for which the activity change was -0.177%.

With `CC(=O)Cc1ccc(OC(C)C)cc1`, the activity change is -4.19%.

In the case of `O=C1NC(=O)C(C/C=C/c2ccccc2)C(=O)N1`, the activity change was -117% (active).

For the compound `O=C1NC(=O)C(Cc2ccccc2)C(=O)N1`, the activity change is -0.218%.

Turning to `CCOC(=O)c1c(C)c(C(=O)N2CCC3(CC2)OCCO3)c(C)n1CC`, the activity change is -3.47%.

With `CC(C)(C)c1ccc(OC(=O)N2CCCCC2)cc1`, the activity change was -0.84%.

As to `COCCNC(=O)CN1C2CCC1CC(O)(c1cccnc1)C2` (stereo not given), the activity change is 0.503%.

For the compound `COc1ccc(CCn2c(O)c(C=NC3CC3)c(=O)[nH]c2=O)cc1OC`, the activity change is -0.86%.
